Compound activity (PubChem BioAssay)
An excerpt weighted towards active compounds, which were near 3.2% of everything screened.
p53ts 32C tox: p53ts cell cytotoxicity, permissive temperature; H1299-p53A138V at 32C, ATP luminescence viability, 24 h; Potency, µM (top dose mostly 46.1 µM), without a hit: top-dose activity change, negative = cytotoxicity, actives largely listed as cytotoxic; hit rate 0.93% among 130,000; AID 924;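 further: potency means the concentration at half of the fitted maximal effect; 0% = DMSO and -100% = full killing by reference compound; nearly all actives have a fitted effect of over 55% in size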
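Viability by ATPlite luminescence after 24 h compound treatment (up to 46 uM) at the permissive 32C. Cells are H1299 carrying p53 A138V. Scale runs from DMSO basal to 100 uM tamoxifen as full kill; AC50 from Hill fits.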
Tau filament bind: binders of human tau filaments; P10636; recombinant tau filaments, thioflavin S fluorescence, 15 h; filaments grown with octadecylsulfate alongside compound; Potency, µM (top dose mostly 57.1 µM), without a hit: top-dose activity change, negative = inhibition; hit rate 2% among 71,000;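 further: potency means the concentration at half of the fitted maximal effect; on the % scale 0 is the no-effect control and ±100 the full control effect; actives lower thioflavin S fluorescence by blocking filaments or displacing dye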
Target sequence (P10636 whole entry, looked up): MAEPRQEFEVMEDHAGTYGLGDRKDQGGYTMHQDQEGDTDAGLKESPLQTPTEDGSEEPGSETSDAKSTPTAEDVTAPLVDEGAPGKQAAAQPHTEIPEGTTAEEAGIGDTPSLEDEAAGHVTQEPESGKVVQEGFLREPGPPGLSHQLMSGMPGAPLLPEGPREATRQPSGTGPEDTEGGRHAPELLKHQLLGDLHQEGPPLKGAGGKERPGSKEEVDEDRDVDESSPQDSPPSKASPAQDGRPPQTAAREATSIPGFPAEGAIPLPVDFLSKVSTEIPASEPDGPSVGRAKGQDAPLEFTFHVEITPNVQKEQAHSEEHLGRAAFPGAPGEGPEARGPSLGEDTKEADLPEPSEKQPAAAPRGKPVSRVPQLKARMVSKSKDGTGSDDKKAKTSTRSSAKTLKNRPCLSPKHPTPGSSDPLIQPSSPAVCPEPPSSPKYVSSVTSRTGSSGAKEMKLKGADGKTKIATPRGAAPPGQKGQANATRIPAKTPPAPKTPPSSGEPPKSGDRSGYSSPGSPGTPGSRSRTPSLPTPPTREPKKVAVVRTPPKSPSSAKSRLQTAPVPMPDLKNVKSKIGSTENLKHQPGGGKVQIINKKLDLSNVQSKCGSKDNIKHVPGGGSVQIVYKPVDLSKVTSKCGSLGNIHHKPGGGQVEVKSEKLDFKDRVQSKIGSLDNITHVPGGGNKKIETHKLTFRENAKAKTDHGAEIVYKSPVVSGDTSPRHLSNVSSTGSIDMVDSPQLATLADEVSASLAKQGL
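Read-out: ThS fluorescence, 450 nm excitation/510 nm emission; lower signal marks blocked filament formation or displaced dye. Tau at 1 uM with 30 uM ODS, 10 uM ThS, 5 mM DTT, 100 mM NaCl, 10 mM HEPES pH 7.4; 15 h, 37 C.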
DNA Pol III inh: DNA polymerase III holoenzyme inhibition. Potency, µM (top dose mostly 57.1 µM), for inactives: at the highest dose activity change, negative = inhibition. hit rate 0.25% among 71,000. reconstituted DNA polymerase III holoenzyme replication, biochemical; further: potency means the concentration at half of the fitted maximal effect; on the % scale 0 is the no-effect control and ±100 the full control effect
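Reconstituted *E. coli* holoenzyme (0.35 nM Pol III, 1 nM beta, 154 nM SSB, 2 nM primase) was preincubated with compound for 15 min at RT. Synthesis on 1.4 nM ssM13Gori ran 35 min, then was stopped with PicoGreen/EDTA and read as dsDNA fluorescence.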
ERK AVP inh: blocks ERK signaling stimulated by vasopressin. HEK293-V1b, vasopressin-stimulated pERK AlphaScreen. Potency, µM (doses to about 57.5 µM), inactives show at the top dose activity, negative = inhibition, hits mostly inhibitors. hit rate 0.99% among 72,000. AID 995; further: potency means the concentration at half of the fitted maximal effect; on the % scale 0 is the no-effect control and ±100 the full control effect; nearly all actives have a fitted effect of over 55% in size
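Phosphorylated ERK1/2 detected via AlphaScreen bead proximity in lysates of V1b-expressing HEK293 cells given 25 nM vasopressin for 5 min after 30 min compound exposure (37 °C). AC50 from Hill equation; basal DMSO 0%, vasopressin 100%.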
p53ts 39C tox: cytotoxicity in p53ts cells at nonpermissive temperature; H1299-p53A138V viability at 39C, ATP luminescence, 24 h; Potency, µM (titrated, usually from 46.1 µM), without a hit: at the top dose activity change, negative = cell killing, usual class: cytotoxic; hit rate 1.5% among 130,000; AID 902; further: potency means the concentration at half of the fitted maximal effect; on the % scale 0 is the no-effect control and ±100 the full control effect; nearly all actives have a fitted effect of over 55% in size
TsaE inh: inhibitors of E. coli YjeE (TsaE) | Potency, µM | purified YjeE enzyme, qHTS inhibition assay | P0AF67 | hit rate 0.05% among 71,000 | AID 605
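Purified YjeE (10 uM) with BODIPY Texas Red-labeled ADP probe (2 uM); compounds pin-transferred, 15 min at room temperature. Binding inhibition read as decreased fluorescence polarization; ADP titration as control.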
* = called active by the depositor; ! = not confirmed by another sample; [ ] = dose if it differs, or a comment. The call rests on the fitted dose curve; in most records, active means well fitted curve in the direction sought with a large enough effect; inconclusive means small, poorly fitted or top-dose-only effect, or another doubt; inactive means no such curve, though single readings can be large; an effect the other way counts as inactive or inconclusive.

What do the screens show for `C=C(C)C(O)C(CC/C=C(\C)C(=O)OCC)OC` (stereo not given)?
p53ts 32C tox: 8%[9.22 µM]; ERK AVP inh: 1%[11.5 µM]; p53ts 39C tox: 12%[9.22 µM]

Results for Cc1cc2nnc(SC3CCOC3=O)n2c2ccccc12 (stereo not given) ?
p53ts 32C tox: -6%; Tau filament bind: 12%; DNA Pol III inh: -6%; ERK AVP inh: 16µM*; p53ts 39C tox: -10%; TsaE inh: inactive

Results for Cc1cccc(S(=O)(=O)C(C#N)c2nc3ccccc3nc2N2CC(C)OC(C)C2)c1 (stereo not given) ?
p53ts 32C tox: -16%; Tau filament bind: 142%; DNA Pol III inh: 6%; ERK AVP inh: -28%; p53ts 39C tox: -6%; TsaE inh: inactive

What do the screens show for `CC1=C(c2ccc(Cl)cc2)S(=O)(=O)N=C1N1CCN(c2cccc(C(F)(F)F)c2)CC1`?
p53ts 32C tox: 10%; p53ts 39C tox: 3%

How did CC1=CC(C)(C)Nc2ccccc21 do in these assays?
p53ts 32C tox: 1%[1.84 µM]; Tau filament bind: 16µM*!; DNA Pol III inh: -2%; ERK AVP inh: 11%; p53ts 39C tox: -6%; TsaE inh: inactive

How did COc1ccccc1N1CCN(Cc2nc(-c3cc(OC)c(OC)c(OC)c3)no2)CC1 do in these assays?
p53ts 32C tox: 2%; p53ts 39C tox: -10%

Results for O=C1OCCC1Sc1nc2ccccc2n1-c1ccccc1 (stereo not given) ?
p53ts 32C tox: -8%; Tau filament bind: -20%; DNA Pol III inh: -4%; ERK AVP inh: 16µM*; p53ts 39C tox: 10%; TsaE inh: inactive

How did CCOc1ccc2nc(N3CCCC(C(=O)NCCCOC)C3)sc2c1 (stereo not given) do in these assays?
p53ts 32C tox: inconclusive; p53ts 39C tox: 10µM*

Results for O=C(Nc1ccccc1)c1ccc(Cc2nc3ccccc3[nH]2)cc1 ?
p53ts 32C tox: -5%; p53ts 39C tox: -6%

How did CC(=O)c1cccc(NC(=O)CN(c2ccc(C)cc2)S(=O)(=O)c2cccc3nonc23)c1 do in these assays?
p53ts 32C tox: 0%; Tau filament bind: 4µM*; DNA Pol III inh: 1%; ERK AVP inh: 17%; p53ts 39C tox: -4%; TsaE inh: inactive

How did CCOc1nc(C#N)nc(N2CCCCC2)n1 do in these assays?
p53ts 32C tox: 1%; Tau filament bind: 13µM*; DNA Pol III inh: 1%; ERK AVP inh: 36%; p53ts 39C tox: -7%; TsaE inh: inactive

What do the screens show for `Nc1cc(C(=O)O)ccc1Nc1ccccc1`?
p53ts 32C tox: -3%; Tau filament bind: -16%[11.4 µM]; DNA Pol III inh: 4%[11.4 µM]; ERK AVP inh: -9%; p53ts 39C tox: 1%; TsaE inh: inactive

How did Cc1cc(C)c(NC(=O)CSc2ncc3c(n2)-c2cc(Cl)ccc2N(C)S3(=O)=O)c(C)c1 do in these assays?
p53ts 32C tox: 8%; p53ts 39C tox: -11%

What do the screens show for `COc1cccc(NC(=O)c2ccc3nc(Cc4ccccc4)oc3c2)c1`?
p53ts 32C tox: 8%; p53ts 39C tox: -22%

Results for COc1cc2[nH]c(=O)n(Cc3ccc(C(=O)N4CCN(c5cccc(C)c5C)CC4)cc3)c(=O)c2cc1OC ?
p53ts 32C tox: -2%; p53ts 39C tox: 23%

Results for Cc1ccccc1C(=O)Nc1cccc(NC(=O)c2ccc(C(C)(C)C)cc2)c1 ?
p53ts 32C tox: 10µM*; p53ts 39C tox: 13µM*

Results for CCOC(=O)N1CCc2c(sc3c2C(=O)NC(c2ccc(C(=O)OC)cc2)N3)C1 (stereo not given) ?
p53ts 32C tox: -5%; p53ts 39C tox: -4%

How did CCN1CCN(CCC(=O)Nc2ccccc2OC)CC1 do in these assays?
p53ts 32C tox: -6%; Tau filament bind: 8%; DNA Pol III inh: -4%; ERK AVP inh: -5%; p53ts 39C tox: 3%; TsaE inh: inconclusive

Results for COc1ccccc1NC(=O)c1cc2ccc3cccnc3c2[nH]1 ?
p53ts 32C tox: 10µM*; p53ts 39C tox: 7.9µM*

What do the screens show for `COc1ccc(/C=C/C(=O)c2ccc(O)cc2O)cc1OC`?
p53ts 32C tox: inconclusive; ERK AVP inh: 16µM*; p53ts 39C tox: 73%

How did O=C(Nc1ccccc1C(F)(F)F)N1CCC2(CC1)Oc1ccccc1C(=O)N2Cc1ccccc1F do in these assays?
p53ts 32C tox: 4%; p53ts 39C tox: -2%

How did CCc1ccc(C(=O)c2cn(CC(=O)Nc3ccc4c(c3)OCO4)c3cc(OC)c(OC)cc3c2=O)cc1 do in these assays?
p53ts 32C tox: 2%; p53ts 39C tox: -12%

Results for COc1ccc(-c2coc3cc(O)cc(O)c3c2=O)cc1 ?
p53ts 32C tox: inconclusive; Tau filament bind: inconclusive; DNA Pol III inh: -4%; ERK AVP inh: 16µM*; p53ts 39C tox: inconclusive; TsaE inh: inactive

Results for Nc1nc(CN2CCN(c3ccccn3)CC2)nc(Nc2ccc(Cl)cc2)n1 ?
p53ts 32C tox: 5%; Tau filament bind: -9%; DNA Pol III inh: 6%; ERK AVP inh: 32µM*; p53ts 39C tox: 2%; TsaE inh: inactive

How did COc1cc2ncnc(Nc3cccc(Br)c3)c2cc1OC do in these assays?
p53ts 32C tox: -10%; Tau filament bind: inconclusive; DNA Pol III inh: 3%; ERK AVP inh: -12%; p53ts 39C tox: 15%; TsaE inh: inactive

What do the screens show for `Cc1ccc(C)c(Nc2nnc(-c3ccc(C)c(S(=O)(=O)NCC4CCCO4)c3)c3ccccc23)c1` (stereo not given)?
p53ts 32C tox: 37%; p53ts 39C tox: 1%

Results for Clc1ccc(Sc2oc(/C=N/n3cnnc3)cc2Br)cc1 ?
p53ts 32C tox: 2%; Tau filament bind: 5µM*; DNA Pol III inh: -3%[11.4 µM]; ERK AVP inh: 28%; p53ts 39C tox: -5%; TsaE inh: inactive

What do the screens show for `Cc1cccc(CNc2ccnc(-c3cccc(NS(C)(=O)=O)c3)n2)c1`?
p53ts 32C tox: -14%; Tau filament bind: 10%; DNA Pol III inh: -7%; ERK AVP inh: 13µM*; p53ts 39C tox: 7%; TsaE inh: inactive

What do the screens show for `CCOC(=O)C1CCCN(C(=O)c2cnn3c(C(F)F)cc(-c4ccc(C)cc4)nc23)C1` (stereo not given)?
p53ts 32C tox: -3%; Tau filament bind: inconclusive; DNA Pol III inh: -1%; ERK AVP inh: -15%; p53ts 39C tox: 8%; TsaE inh: inactive

Results for COc1ccc(-n2c(N)c(C(=O)NCC3CCCO3)c3nc4ccccc4nc32)c(OC)c1 (stereo not given) ?
p53ts 32C tox: -10%; Tau filament bind: 25µM*; DNA Pol III inh: -5%; ERK AVP inh: inconclusive; p53ts 39C tox: -12%; TsaE inh: inactive

What do the screens show for `Cc1ccc(C)c(N2CCN(CCCNC(=O)c3ccc4nc(CCc5ccccc5)oc4c3)CC2)c1`?
p53ts 32C tox: -27%; p53ts 39C tox: 25µM*
